Assay results from PubChem BioAssay (NCI).
About 79,000 compounds went through this panel and 15% of them were active in at least one assay; those are over-represented in the sample as a whole. Active and inactive are the calls of the source. No stated cut-off is given here; in the data, active means growth inhibition above about 70%; inactive means the rest.

What was measured:
[1] = NCI Yeast Anticancer Drug Screen. Data for the rad52 strain (AID 147);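 further: 0% = growth of vehicle-treated control cultures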; settings: S. cerevisiae rad52 mutant growth inhibition, active compounds read high
Outline: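 Growth of repair-deficient yeast cells was compared between compound-treated and vehicle-treated cultures to give percent inhibition.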

[2] = NCI Yeast Anticancer Drug Screen. Data for the wt1 strain (AID 149);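 further: 0% = growth of vehicle-treated wt1 cultures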; settings: S. cerevisiae wt1 strain (SPY 50644) growth inhibition, active compounds read high
Outline: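 Yeast wt1 strain exposed to compounds; growth inhibition measured relative to vehicle-treated controls.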

[3] = NCI Yeast Anticancer Drug Screen. Data for the rad50EPP+ strain (AID 151);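 further: 0% = growth of vehicle-treated control cultures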; settings: S. cerevisiae rad50 mutant strain, active compounds read high
Outline: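 Measured: growth inhibition of rad50EPP+ yeast. Reference: vehicle-treated controls. Screen uses strains with defined genetic alterations in DNA damage repair or cell cycle control.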

[4] = NCI Yeast Anticancer Drug Screen. Data for the mgt1 strain (AID 153); settings: S. cerevisiae mgt1 mutant growth inhibition, active compounds read high
Outline: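 Compounds were applied to mgt1 mutant yeast, and growth was then compared against vehicle-treated control cultures to give percent inhibition.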

[5] = NCI Yeast Anticancer Drug Screen. Data for the rad50 strain (AID 155);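 further: 0% = growth of vehicle-only cultures of the same strain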; settings: S. cerevisiae rad50 strain growth inhibition, active compounds read high
Outline: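 Yeast carrying a defined DNA repair defect were exposed to test compounds, and growth was compared with vehicle-treated controls to give percent inhibition.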

[6] = NCI Yeast Anticancer Drug Screen. Data for the rad14 strain (AID 159);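 further: 0% = growth of vehicle-treated control cultures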; settings: S. cerevisiae rad14 strain growth inhibition, active compounds read high
Outline: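 Yeast cells carrying a defined DNA-repair defect were exposed to compounds, and growth inhibition was calculated relative to vehicle-treated control cultures.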

[7] = NCI Yeast Anticancer Drug Screen. Data for the sgs1 mgt1 strain (AID 161);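 further: 0% = growth of cultures given vehicle only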; settings: S. cerevisiae sgs1 mgt1 strain, active compounds read high
Outline: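 Yeast cells carrying a defined DNA-repair defect were exposed to test compounds. Growth inhibition was measured relative to vehicle-treated controls.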

[8] = NCI Yeast Anticancer Drug Screen. Data for the CLN2oe strain (AID 163);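 further: 0% = growth of vehicle-only control cultures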; settings: S. cerevisiae CLN2oe strain, active compounds read high
Outline: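 Cells of an engineered yeast line with disturbed cell-cycle regulation are treated with compound. Inhibition of growth is then calculated relative to the vehicle-treated reference.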

[9] = NCI Yeast Anticancer Drug Screen. Data for the cln2 rad14 strain (AID 165);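 further: 0% = growth equal to vehicle treated cultures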; settings: S. cerevisiae cln2 rad14 strain, active compounds read high
Outline: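 Strain: cln2 rad14 yeast, altered in cell cycle control and DNA damage repair. Read-out: growth inhibition vs vehicle.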

[10] = NCI Yeast Anticancer Drug Screen. Data for the bub3 strain (AID 167); settings: S. cerevisiae bub3 mutant strain, active compounds read high
Outline: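 Compounds were applied to a genetically altered yeast strain carrying a cell-cycle control defect. Growth inhibition was scored against vehicle-treated controls.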

[11] = NCI Yeast Anticancer Drug Screen. Data for the wt2 strain (AID 169);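 further: 0% = growth of vehicle-treated yeast cultures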; settings: S. cerevisiae wt2 strain growth inhibition, active compounds read high
Outline: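 Growth of compound-treated yeast is measured and expressed as inhibition relative to vehicle-only controls.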

[12] = NCI Yeast Anticancer Drug Screen. Data for the mlh1 strain (AID 171);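 further: 0% = growth of vehicle-treated control cultures of the same strain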; settings: S. cerevisiae mlh1 strain growth inhibition, active compounds read high
Outline: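 Test agents were incubated with yeast bearing a defined DNA damage repair or cell cycle control alteration; values are growth inhibition normalised to vehicle-treated cultures.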

[13] = NCI Yeast Anticancer Drug Screen. Data for the sgs1 strain (AID 173);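 further: 0% = growth of vehicle-only control cultures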; settings: S. cerevisiae sgs1 mutant, active compounds read high
Outline: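 Strain with an altered DNA repair or cell cycle pathway exposed to compound. Growth then measured. Value = inhibition versus vehicle control.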

[14] = NCI Yeast Anticancer Drug Screen. Data for the mlh1 rad18 strain (AID 175); settings: S. cerevisiae mlh1 rad18 strain growth inhibition, active compounds read high
Outline: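 A repair-deficient yeast strain is exposed to test compound, and growth is scored relative to vehicle-treated controls.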

[15] = NCI Yeast Anticancer Drug Screen. Data for the rad18 strain (AID 177); settings: S. cerevisiae rad18 mutant growth inhibition, active compounds read high
Outline: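 DNA-repair-defective yeast; compound treatment; growth inhibition scored against vehicle.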

[16] = NCI Yeast Anticancer Drug Screen. Data for the mec2-1 strain (AID 157); settings: S. cerevisiae mec2-1 strain, active compounds read high
Outline: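 Compounds were applied to mec2-1 yeast cells. Their growth was then compared with that of vehicle-treated cultures to give growth inhibition.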

[17] = at 5.0 µM (retest, dose inferred, filed as 0.5)
[18] = at 50.0 µM (retest, dose inferred, filed as 5.0)

Measured: growth inhibition

COc1cccc2c1C(=O)c1c(O)c3c(c(O)c1C2=O)CC(O)(C(O)CO)CC3OC1CC(N2CCOCC2)C(O)C(C)O1 (stereo not drawn)
active: [1]; at 1.2 µM 96% | [1]; at 3.7 µM 96% | [1]; at 11.0 µM 96% | [1]; at 33.0 µM 96% | [1]; at 100.0 µM 96% | [2]; at 1.2 µM 96% | [2]; at 3.7 µM 96% | [2]; at 11.0 µM 97% | [2]; at 33.0 µM 97% | [2]; at 100.0 µM 97% | [3]; at 1.2 µM 84% | [3]; at 3.7 µM 96% | [3]; at 11.0 µM 97% | [3]; at 33.0 µM 97% | [3]; at 100.0 µM 97% | [4]; at 1.2 µM 97% | [4]; at 3.7 µM 97% | [4]; at 11.0 µM 97% | [4]; at 33.0 µM 98% | [4]; at 100.0 µM 97% | [5]; at 1.2 µM 96% | [5]; at 3.7 µM 97% | [5]; [17] 98% | [5]; at 11.0 µM 97% | [5]; at 33.0 µM 97% | [5]; [18] 98% | [5]; at 100.0 µM 97% | [6]; at 1.2 µM 95% | [6]; at 3.7 µM 96% | [6]; at 11.0 µM 96% | [6]; at 33.0 µM 97% | [6]; at 100.0 µM 97% | [7]; [18] 90% | [7]; at 50.0 µM 91.5% | [8]; at 1.2 µM 96% | [8]; at 3.7 µM 97% | [8]; at 11.0 µM 97% | [8]; at 33.0 µM 98% | [8]; at 100.0 µM 98% | [9]; at 50.0 µM 90.8% | [10]; at 1.2 µM 98% | [10]; at 3.7 µM 98% | [10]; at 11.0 µM 98% | [10]; at 33.0 µM 98% | [10]; [18] 93% | [10]; at 50.0 µM 93.5% | [10]; at 100.0 µM 98% | [11]; at 1.2 µM 96% | [11]; at 3.7 µM 97% | [11]; at 11.0 µM 96% | [11]; at 33.0 µM 97% | [11]; at 100.0 µM 98% | [12]; at 1.2 µM 97% | [12]; at 3.7 µM 97% | [12]; at 11.0 µM 97% | [12]; at 33.0 µM 98% | [12]; at 100.0 µM 98% | [13]; at 1.2 µM 97% | [13]; at 3.7 µM 97% | [13]; at 11.0 µM 97% | [13]; at 33.0 µM 98% | [13]; at 100.0 µM 98% | [14]; [17] 99% | [14]; [18] 98% | [14]; at 50.0 µM 91.1% | [15]; at 1.2 µM 96% | [15]; at 3.7 µM 96% | [15]; at 11.0 µM 97% | [15]; at 33.0 µM 97% | [15]; at 100.0 µM 98%
inactive: [5]; at 50.0 µM 56.9% | [7]; [17] 22% | [9]; [17] 18% | [9]; [18] 61% | [10]; [17] 25%

COc1ccc(C2C3=C(COC3=O)OC(C)(C)Oc3cc4c(cc32)OCO4)cc1OC (stereo not drawn)
inactive: [1]; at 1.2 µM 17% | [1]; at 3.7 µM 19% | [1]; at 11.0 µM 11% | [1]; at 33.0 µM 47% | [2]; at 1.2 µM 9% | [2]; at 3.7 µM 10% | [2]; at 11.0 µM 13% | [2]; at 33.0 µM 23% | [3]; at 1.2 µM 5% | [3]; at 3.7 µM 4% | [3]; at 11.0 µM 4% | [3]; at 33.0 µM 4% | [3]; at 100.0 µM 12% | [4]; at 1.2 µM 27% | [4]; at 3.7 µM 26% | [4]; at 11.0 µM 31% | [4]; at 33.0 µM 54% | [5]; at 1.2 µM 15% | [5]; at 3.7 µM 26% | [5]; [17] 0% | [5]; at 11.0 µM 33% | [5]; at 33.0 µM 57% | [16]; at 1.2 µM 25% | [16]; at 3.7 µM 29% | [16]; [17] 9% | [16]; at 11.0 µM 33% | [16]; at 33.0 µM 58% | [16]; [18] 65% | [7]; [17] -9% | [7]; [18] 50% | [8]; at 1.2 µM 11% | [8]; at 3.7 µM 17% | [8]; at 11.0 µM 10% | [8]; at 33.0 µM 18% | [9]; [17] -1% | [9]; [18] 57% | [10]; at 1.2 µM -47% | [10]; at 3.7 µM -56% | [10]; [17] -9% | [10]; at 11.0 µM -33% | [10]; at 33.0 µM 24% | [11]; at 1.2 µM 5% | [11]; at 3.7 µM 2% | [11]; at 11.0 µM 8% | [11]; at 33.0 µM 26% | [12]; at 1.2 µM -11% | [12]; at 3.7 µM 0% | [12]; at 11.0 µM 6% | [12]; at 33.0 µM 57% | [14]; [17] -1% | [15]; at 1.2 µM -4% | [15]; at 3.7 µM 5% | [15]; at 11.0 µM 7% | [15]; at 33.0 µM 41%
active: [1]; at 100.0 µM 93% | [2]; at 100.0 µM 94% | [4]; at 100.0 µM 94% | [5]; [18] 91% | [5]; at 50.0 µM 97% | [5]; at 100.0 µM 90% | [16]; at 50.0 µM 96.1% | [16]; at 100.0 µM 95% | [7]; at 50.0 µM 96.7% | [8]; at 100.0 µM 90% | [9]; at 50.0 µM 91.6% | [10]; [18] 86% | [10]; at 50.0 µM 96.3% | [10]; at 100.0 µM 88% | [11]; at 100.0 µM 90% | [12]; at 100.0 µM 94% | [14]; [18] 96% | [14]; at 50.0 µM 97.5% | [15]; at 100.0 µM 94%
